ASK1 inh – human ASK1 kinase inhibition, primary screen; 0.99% of 22,000 active; inhibition, % at 7.44 µM; Q99683; AlphaScreen MKK6 phosphorylation by ASK1, luminescence; AID 1159602; in the data active = inhibition above about 35%
ULK1 primary – blocks human autophagy kinase ULK1; AlphaScreen Atg13 phosphorylation by ULK1, luminescence; inhibition, % at 5.96 µM; 1.9% of 30,000 active; AID 1259251; in the data active = inhibition above about 43%
Target sequence (O75385 whole entry, looked up): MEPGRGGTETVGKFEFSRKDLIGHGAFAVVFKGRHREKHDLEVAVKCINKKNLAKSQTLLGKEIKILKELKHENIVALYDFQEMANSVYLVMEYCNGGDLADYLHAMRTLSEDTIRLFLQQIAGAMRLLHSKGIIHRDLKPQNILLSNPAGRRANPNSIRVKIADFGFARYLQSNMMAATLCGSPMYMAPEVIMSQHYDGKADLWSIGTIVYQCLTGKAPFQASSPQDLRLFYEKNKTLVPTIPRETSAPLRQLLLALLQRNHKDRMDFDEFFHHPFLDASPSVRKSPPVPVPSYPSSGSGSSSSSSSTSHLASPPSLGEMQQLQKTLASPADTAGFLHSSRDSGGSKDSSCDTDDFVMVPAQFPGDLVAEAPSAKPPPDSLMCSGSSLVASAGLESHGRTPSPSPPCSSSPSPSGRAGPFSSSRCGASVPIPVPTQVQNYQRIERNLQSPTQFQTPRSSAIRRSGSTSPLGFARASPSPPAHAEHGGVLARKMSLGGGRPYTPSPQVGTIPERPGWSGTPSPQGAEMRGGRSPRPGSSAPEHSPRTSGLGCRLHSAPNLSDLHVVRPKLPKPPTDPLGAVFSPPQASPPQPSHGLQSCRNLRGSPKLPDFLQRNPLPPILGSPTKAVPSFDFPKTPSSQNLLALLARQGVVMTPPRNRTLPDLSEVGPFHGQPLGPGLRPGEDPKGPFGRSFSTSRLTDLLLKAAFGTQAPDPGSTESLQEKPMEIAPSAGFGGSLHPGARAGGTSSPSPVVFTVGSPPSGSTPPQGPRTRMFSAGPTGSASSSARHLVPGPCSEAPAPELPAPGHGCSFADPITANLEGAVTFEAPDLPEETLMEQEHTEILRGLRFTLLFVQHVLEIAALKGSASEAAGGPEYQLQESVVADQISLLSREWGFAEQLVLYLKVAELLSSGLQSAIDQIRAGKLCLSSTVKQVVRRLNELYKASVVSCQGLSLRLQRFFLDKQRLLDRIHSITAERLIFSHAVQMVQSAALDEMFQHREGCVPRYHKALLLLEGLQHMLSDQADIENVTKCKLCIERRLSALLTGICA
Of the large screens only hits and unclear results are named; the others gave an inactive call. Only some compounds are listed: those with a hit (about 2.4% of all), similar ones and a draw of the others.

CC(C)Cn1c2c(=O)n(C)c(=O)n(C)c2n2c(-c3ccc(Cl)cc3)nnc12	none (no result: ASK1 inh)
COc1ccc(-c2cncc(C(=O)NCCCN3CCCC3=O)c2)cn1	none
COc1cc(N2CCOCC2)ccc1Nc1cc(Nc2ccccc2C(N)=O)c(C)cn1	none
COC(=O)c1cc(Cl)ccc1Oc1nc(OC)nc(OC)n1	none (no result: ASK1 inh)
Cn1cc(-c2ccc3cnc(Nc4ccccc4)cc3c2)cn1	ULK1 primary 66
CCN(CC)c1nc(NCCc2ccc(OC)cc2)nc(NCc2cccnc2)n1	none
CCS(=O)(=O)c1ccc(-c2ccnc(Nc3ccc(S(N)(=O)=O)cc3)n2)cc1	none
c1ccc(Nc2ccnn2-c2ccnc(Nc3ccc(N4CCOCC4)cc3)c2)cc1	none
O=C(NCc1cccnc1)c1ccc2nc(-c3ccc(C(=O)NC4CC4)cc3)sc2c1	none
c1nc(Nc2ccc3c(c2)OCO3)cc(N2CCC(N3CCOCC3)CC2)n1	none
CC(C)n1c(-c2ccc(C(=O)NC3CC3)cc2)nc2c(NCCO)ncnc21	none
COc1ccc(CCNc2ncnc3c2nc(Nc2ccncn2)n3C(C)C)cc1	none
Cc1ccc(-c2ccc(Nc3ncc4ccc(-c5cnn(C)c5)c(Cl)c4n3)cc2)cn1	ULK1 primary 44
Cc1cnc(-c2cccs2)nc1NCCO	none
Nc1cccc(-c2cc(NCc3cccnc3)nc(N)n2)c1	ULK1 primary 55
O=C(NCc1nc2ccccc2[nH]1)c1ccc2nc(Nc3nccc4ccccc34)sc2c1	none
CS(=O)(=O)Nc1cccc(-c2ccnc(Nc3cccc(S(N)(=O)=O)c3)n2)c1	none
CNS(=O)(=O)c1ccccc1Nc1nc(Nc2ccc(N3CCOCC3)cc2OC)ncc1Br	ULK1 primary 91
Cc1cnc(Nc2ccc(N3CCOCC3)cc2)nc1Nc1ccccc1C(N)=O	ULK1 primary 95
CNC(=O)c1ccnc(Nc2cc(Nc3ccccc3C(=O)NC)c(C(F)(F)F)cn2)c1	ULK1 primary 87
Cc1cnc(Nc2ccc(N3CCNCC3)cc2)cc1Nc1ccccc1C(N)=O	ULK1 primary 94
Cc1cc(NCc2ccccc2)nc(Nc2cccc(N(C)C)c2)n1	none
COc1cc(Nc2nc(-c3ccc(C(=O)NC4CC4)cc3)nc3c2ncn3C2CCCCC2)cc(OC)c1OC	none
Cc1ncn(-c2ccc(Nc3ncc4cccc(-n5cccn5)c4n3)cc2)n1	ULK1 primary 45
CCN(CC)c1nc(NCCN(C(C)C)C(C)C)nc(N2CCc3ccccc3C2)n1	none
CCC(=O)c1c(O)cc(O)cc1O	ULK1 primary 62 (no result: ASK1 inh)
Cc1nc(Nc2ccccc2)cc(-c2cncc(-c3ccccc3)c2)n1	none (no result: ASK1 inh)
N#Cc1cc(-c2ccnc(Nc3cccc(NC(=O)N4CCCC4)c3)n2)ccc1N1CCCC1	ULK1 primary 67
CC(C)(C)c1ncn(-c2ccc(Nc3nccc(-c4ccnc(Nc5ccccc5)c4)n3)cc2)n1	none
c1cc(-c2cncc(N3CCOCC3)c2)nc(Nc2ccc(-n3cncn3)cc2)n1	none
c1cn(-c2ccc(Nc3ncc4ccc(-c5cn[nH]c5)cc4n3)cc2)cn1	ULK1 primary 90
Fc1cc(-c2nc(Nc3ccc(CN4CCCCC4)cc3)ncc2F)cc(N2CCOCC2)c1	ULK1 primary 44
O=C1CCCN1CCn1cnc2c(NC3CC3)nc(N3CCc4ccccc4C3)nc21	none
CC(C)(C)OC(=O)NC(c1ccc(Nc2nccc(-c3ccccc3)n2)cc1)C(F)(F)F (stereo not drawn)	none
CNC(=O)c1ccccc1Nc1cc(Nc2ccc(N3CCOCC3)cc2C)ncc1C(F)(F)F	ULK1 primary 92
CN(C)c1cccc(Nc2cccc(C(=O)NCCc3ccc(O)cc3)n2)c1	none
COc1ccc(C(=O)c2oc3cc(NC(=O)c4ccncc4)ccc3c2C)cc1	none (no result: ASK1 inh)
Cc1cnc(Nc2cccc(N3CCOCC3)c2)cc1Nc1ccccc1C(N)=O	ULK1 primary 82
O=C(NCCN1CCOCC1)c1cccc(-n2ncc3cc(Nc4ccccc4)c(N4CCOCC4)cc32)c1	ULK1 primary 65
COc1ccc(Nc2ncc(-c3ccccc3)cn2)cc1	none (no result: ASK1 inh)
CCCNC(=O)c1ccc(Cl)cc1Cl	none (no result: ASK1 inh)
CCCNc1nc(Nc2nc3ccccc3n2C)nc2c1ncn2C1CCCCC1	none
Cc1cnc(Nc2ccccc2)nc1NCCOc1ccccc1	none
NC(=O)c1ccc(-c2nc(Nc3ccc(N4CCOCC4)cc3)c3ncn(C4CCCCC4)c3n2)cc1	ULK1 primary 44
Cn1cc(-c2ccc3cnc(Nc4ccc(N5CCOCC5)cc4)nc3c2)cn1	ULK1 primary 84
CCNc1ncc(C)c(NCCOc2ccccc2)n1	none
c1cc(Nc2ccc3nc[nH]c3c2)cc(Nc2ccc(N3CCOCC3)cc2)n1	none
COc1cc2nc(-c3csc4ccccc34)nc(Nc3ccc(N4CCOCC4)cc3)c2cc1OC	none
COc1cc(C=NNC(=O)c2ccncc2)ccc1O	none (no result: ASK1 inh)
NC(Cc1cc(I)c(Oc2ccc(O)c(I)c2)c(I)c1)C(=O)O (stereo not drawn)	none (no result: ASK1 inh)
O=C(NC1CCN(Cc2ccccc2)CC1)c1cnc(-c2ccc(N3CCOCC3)nc2)s1	none
c1cc(Cn2cncn2)cc(Nc2nccc(-c3cncc(N4CCOCC4)c3)n2)c1	ULK1 primary 55
COc1ccc(-c2ncc(C)c(Nc3cc(OC)c(OC)c(OC)c3)n2)cc1	ULK1 primary 67
c1cc2c(cc1CN1CCN(c3nc(NCCN4CCOCC4)c4ncn(C5CCCCC5)c4n3)CC1)OCO2	none
COc1ccc(Nc2nc(C)cc(Nc3ccc(OCCN4CCCCC4)cc3)n2)cn1	none
CNC(=O)c1ccccc1Nc1cc(Nc2ccc(C(=O)N3CC[C@H](O)C3)cc2OC)ncc1C(F)(F)F	ULK1 primary 88
CS(=O)(=O)Cc1ccc(-c2ccnc(Nc3ccc(S(N)(=O)=O)cc3)n2)cc1	ULK1 primary 50
Cn1cc(-c2ccc3cnc(Nc4ccc(-n5cnc(C(C)(C)C)n5)cc4)nc3c2)cn1	none
Nc1c(N=Nc2ccc(-c3ccc(N=Nc4cc(S(=O)(=O)O)c5ccccc5c4N)cc3)cc2)cc(S(=O)(=O)O)c2ccccc12	ULK1 primary 56 (no result: ASK1 inh)
COc1cc2c(cnn2-c2cccc(C(=O)NCCN3CCOCC3)c2)cc1Nc1ccccc1	none
COc1cnc(Nc2ccc(N3CCOCC3)cc2)nc1Nc1ccc(N2CCOCC2)cc1	none
O=C(NCCCN1CCCC1=O)c1cc(N2CCC(N3CCOCC3)CC2)nc2ccccc12	none
Cc1nc(C)n(-c2ccc(Nc3cc4cc(-c5cn[nH]c5)ccc4cn3)cc2)n1	ULK1 primary 81
COc1ccc(CCNC(=O)C2CCN(c3ccc(Nc4ccnn4C)nn3)CC2)cc1	none
Nc1nc(N2CCN(c3ccccn3)CC2)nc2c1ncn2CCN1CCCC1=O	none
c1cc(N2CCOCC2)ccc1Nc1nc(N2CCOCC2)nc2c1ncn2C1CCCCC1	none
CS(=O)(=O)c1cccc(CNc2cc(Nc3ccc(N4CCCC4=O)cc3)ncc2C(F)(F)F)c1	none
CCCCc1ccc(NC(=O)CN(CC(=O)O)CC(=O)O)cc1	none (no result: ASK1 inh)
FC(F)(F)c1cccc(CNc2ccnc(Nc3ccccc3)n2)c1	none
COc1ccc2c(c1)C[C@H](C(=O)Nc1ccc(-c3cn[nH]c3)cc1C(N)=O)NC2	none
Cn1nnc(-c2ccc(Nc3nccc(-c4ccc5nc(C6CC6)[nH]c(=O)c5c4)n3)cc2)n1	ULK1 primary 44
CNC(=O)c1ccccc1Nc1cc(Nc2ccc3c(c2)CCC(=O)N3C)ncc1C(F)(F)F	ULK1 primary 89
O=c1c(-c2ccc(O)cc2)coc2cc(O)cc(O)c12	none (no result: ASK1 inh)

From PubChem BioAssay
